Drawing on PubChem BioAssay AID1671192 (National Center for Advancing Translational Sciences (NCATS), 2021), this text covers outcome for 38 compounds.

Molecules are shown by their SMILES. Records with an inconclusive call do not appear. Activity calls are given as the source filed them. The call rests on the fitted dose curve; in most records, active means well fitted curve in the direction sought with a large enough effect; inconclusive means small, poorly fitted or top-dose-only effect, or another doubt; inactive means no such curve, though single readings can be large or run the other way.

The target in the assay is Polyunsaturated fatty acid lipoxygenase ALOX15 (Homo sapiens) (UniProt P16050). Put plainly: Counterscreen qHTS for inhibitors of human arachidonate 12S-lipoxygenase (ALOX12): ALOX15 Assay. Particulars: purified ALOX15 enzyme activity; series mostly up to 110 µM. The method, boiled down: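 Purified human ALOX15 (15hLO-1) at 40 nM in 25 mM HEPES, 0.01% Triton X-100, pH 7.5, preincubated with compound 15 min at RT. Then 50 uM arachidonic acid for 30 min; hydroperoxide detected by Fe-xylenol orange as the 573/405 nm absorbance ratio.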
Chain of Polyunsaturated fatty acid lipoxygenase ALOX15 (Homo sapiens) (P16050 whole entry, looked up): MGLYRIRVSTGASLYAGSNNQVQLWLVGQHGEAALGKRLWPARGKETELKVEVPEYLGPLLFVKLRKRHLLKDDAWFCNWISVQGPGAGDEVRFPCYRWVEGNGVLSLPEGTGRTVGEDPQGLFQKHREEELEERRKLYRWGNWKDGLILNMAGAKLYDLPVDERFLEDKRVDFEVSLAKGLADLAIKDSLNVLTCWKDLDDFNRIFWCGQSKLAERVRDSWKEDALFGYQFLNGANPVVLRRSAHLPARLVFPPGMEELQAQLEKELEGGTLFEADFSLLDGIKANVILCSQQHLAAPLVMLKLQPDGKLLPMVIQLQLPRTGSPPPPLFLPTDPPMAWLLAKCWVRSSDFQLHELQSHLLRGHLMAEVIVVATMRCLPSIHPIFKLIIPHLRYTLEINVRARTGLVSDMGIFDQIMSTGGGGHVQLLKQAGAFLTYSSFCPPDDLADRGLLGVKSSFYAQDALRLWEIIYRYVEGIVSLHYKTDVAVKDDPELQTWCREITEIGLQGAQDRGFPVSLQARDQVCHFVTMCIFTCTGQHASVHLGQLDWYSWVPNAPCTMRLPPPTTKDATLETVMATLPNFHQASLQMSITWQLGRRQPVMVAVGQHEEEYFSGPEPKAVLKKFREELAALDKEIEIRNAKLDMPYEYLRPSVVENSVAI
For the compound `CC(=O)Nc1ccc(CN2CCC(c3nc4ccc(C)cc4c(=O)[nH]3)CC2)cc1`, the result was inactive.

For the compound `O=C(N1CCOCC1)N1CCN(c2ccc(Cl)nn2)C(=O)C1`, the compound was called inactive.

For `CN1CC(=O)N(C2CCCNCC2)Cc2c(NCCCO)ncnc21` (stereo not drawn), the compound was called inactive.

Take `O=c1[nH]c(C2CCCN(Cc3ccc(-c4ccccc4)cc3)C2)nc2ccc(F)cc12` (stereo not drawn): the call was inactive.

Turning to `O=C(NCc1ccc(Cl)nc1)c1cn2c(n1)CN(C(=O)c1ccccc1)CC2`, the call was inactive.

In the case of `NCCC(=O)N1CCCC2(Cc3ccccc3CN2C(=O)c2ccccc2)C1` (stereo not drawn), the compound was classed as inactive.

As to `c1cc2c(cc1OC1CN(CC3CCCCC3)C1)OCO2`, the compound was called inactive.

For `CNC(=O)c1cn2c(n1)CN([S+](C)(=O)[O-])CC2`, the outcome was inactive.

For `O=C(NC1CC1)c1cc(-c2ccccc2C(F)(F)F)nc2onc(C3CCNC3)c12` (stereo not drawn), the result was inactive.

On to `CC1CCCCC1Nc1ncnc2c1CN(C1CCCNCC1)C(=O)CN2C` (stereo not drawn), for which the compound was classed as inactive.

On to `Cc1cccc(CN2CCCC23Cc2ccccc2CNC3=O)c1` (stereo not drawn), for which the outcome was inactive.

Take `CN1CC(=O)N(C2CCNCC2)Cc2c1ncnc2N1CCCCC1`: the call was inactive.

On to `CC(=O)N1Cc2ccccc2CC2(CCN(Cc3ccncc3)C2)C1` (stereo not drawn), for which the compound was called inactive.

As to `O=C(NCc1ccncc1)c1cc(C2CC2)nc2c1c(C1CCCN1)nn2-c1ccccc1` (stereo not drawn), the compound was classed as inactive.

For `O=Cc1ccc(-c2cccc(O)c2)cc1`, the compound was called inactive.

Regarding `O=c1n(-c2ccc(C(F)(F)F)cc2)nc2n1CCN(Cc1ccc(C(F)(F)F)cc1)C2`, the result was inactive.

Turning to `O=C(O)CCC(=O)N1Cc2ccccc2CC2(CCCN2CC2CCNC2)C1` (stereo not drawn), the result was inactive.

`COc1ccc(-c2nc(C3CC3)nc3c2CCN(C(=O)c2ccc(C(F)(F)F)cc2)CC3)cc1`: the compound was classed as inactive.

Take `O=C1NCc2ccccc2CC12CCN(Cc1cnc3ccccc3c1)C2` (stereo not drawn): the compound was called inactive.

In the case of `O=C(c1ccc(C(F)(F)F)cc1)N1CCc2nc(C3CC3)nc(-c3ccc(Cl)cc3)c2C1`, the compound was called inactive.

`COc1ccc(CN2CCC3(C2)C(=O)Nc2ccccc23)cc1` (stereo not drawn): the outcome was inactive.

Take `CNC(C)c1cccc(OC)c1` (stereo not drawn): the compound was called inactive.

`O=Cc1ccc(-c2cncc(C(=O)O)c2)cc1`: the compound was classed as inactive.

On to `CN1CC(=O)N(C2CNC2)Cc2c(NCC3CC3)ncnc21`, for which the result was inactive.

`O=C1NCc2ccccc2CC12CCN(Cc1cccc(F)c1F)CC2`: the outcome was inactive.

`O=[S+]([O-])(c1ccccc1)N1CC(Oc2ccc3c(c2)OCO3)C1`: the call was inactive.

With `Cc1cc(C(=O)NCc2ccc(F)cc2)c2c(C3CCNC3)noc2n1` (stereo not drawn), the compound was called inactive.

As for `COc1ccc(CC(=O)N2Cc3ccccc3CC23CCCN(C(=O)CCCN)C3)cc1` (stereo not drawn), the compound was called inactive.

Turning to `COCCNC(=O)c1cc(C)nc2onc(C3CCNC3)c12` (stereo not drawn), the compound was classed as inactive.

Take `CCN1CCCC12Cc1ccccc1CN(C(=O)c1ccccc1)C2` (stereo not drawn): the outcome was inactive.

As for `CCOCCNc1ncnc2c1CN(C1CCNCC1)C(=O)CN2C`, the call was inactive.

With `NCC(C1CCCCC1)N1CCCC1` (stereo not drawn), the call was inactive.

Regarding `O=Cc1ccccc1-c1cncc(C(=O)O)c1`, the outcome was inactive.

Take `O=C1NCc2ccccc2CC12CCCN2Cc1cccc(OC(F)(F)F)c1` (stereo not drawn): the result was inactive.

In the case of `CCOc1ccccc1CN1CCCCC12Cc1ccccc1CNC2=O` (stereo not drawn), the call was inactive.

`O=C1NCc2ccccc2CC12CCCN(CCCc1ccccc1)C2` (stereo not drawn): the outcome was inactive.

As for `O=C1NCc2ccccc2CC12CCCN2Cc1ccc(Cl)cc1` (stereo not drawn), the result was inactive.

On to `Cc1ccc(-c2cccc(C=O)c2)cc1Cl`, for which the call was inactive.
